Measured values published in article PMC5700166.

biological target: GST-Hu-p50 (Homo sapiens, UniProt P19838 7-356); assay: protein-binding microarray (PBM); PBM: ~300 nM protein, 6 mM HEPES pH 7.8, 80 mM KCl, 0.5 mM EDTA, 0.5 mM EGTA, 6% glycerol, 35 ng/ul poly-dIdC, 1% milk, 1 h, room temperature; Ap Aiptasia and Nv Nematostella (sea anemones) / Co Capsaspora / Aq Amphimedon (sponge) / Dm Drosophila / Hu human; RHD is the Rel homology domain; high values mean tight binding; conditions: dsDNA, one strand shown
Sequence (P19838 7-356): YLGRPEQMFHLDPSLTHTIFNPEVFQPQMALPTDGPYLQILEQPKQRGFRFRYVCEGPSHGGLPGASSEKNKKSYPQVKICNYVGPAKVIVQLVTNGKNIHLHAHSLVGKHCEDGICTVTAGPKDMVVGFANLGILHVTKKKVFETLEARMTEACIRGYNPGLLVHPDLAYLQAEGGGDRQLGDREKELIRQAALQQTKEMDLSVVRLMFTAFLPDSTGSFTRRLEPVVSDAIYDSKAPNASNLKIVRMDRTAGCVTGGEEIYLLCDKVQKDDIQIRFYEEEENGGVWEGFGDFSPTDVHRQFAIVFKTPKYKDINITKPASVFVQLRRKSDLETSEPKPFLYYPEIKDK

Sequence	binding signal
CCGATTAACATCAAAGATTTCCCTGATGTTAATCGGGTCTTGATTCGCTTGACGCTGCTG	4.86 z-score
CCGATTAACATCAAATTTTTCCCTGATGTTAATCGGGTCTTGATTCGCTTGACGCTGCTG	4.48 z-score
CCGATTAACATCAGGGAGAGCCCTGATGTTAATCGGGTCTTGATTCGCTTGACGCTGCTG	2.37 z-score
CCGATTAACATCAGGGGCCGTAATGATGTTAATCGGGTCTTGATTCGCTTGACGCTGCTG	1.41 z-score
CCGATTAACATCAAAAATTCCATTGATGTTAATCGGGTCTTGATTCGCTTGACGCTGCTG	1.07 z-score
CCGATTAACATCAAAAAACTACCTGATGTTAATCGGGTCTTGATTCGCTTGACGCTGCTG	4.32 z-score
CCGATTAACATCAATAGTTCCCCTGATGTTAATCGGGTCTTGATTCGCTTGACGCTGCTG	5.26 z-score
CCGATTAACATCACAAATTTCCCTGATGTTAATCGGGTCTTGATTCGCTTGACGCTGCTG	5.09 z-score
CCGATTAACATCAAAAATTCCCATGATGTTAATCGGGTCTTGATTCGCTTGACGCTGCTG	5.24 z-score
CCGATTAACATCAATTTATCCCCTGATGTTAATCGGGTCTTGATTCGCTTGACGCTGCTG	4.37 z-score
CCGATTAACATCAAAATTTTCCTTGATGTTAATCGGGTCTTGATTCGCTTGACGCTGCTG	1.03 z-score
CCGATTAACATCAGGGGATTAAATGATGTTAATCGGGTCTTGATTCGCTTGACGCTGCTG	4.87 z-score
CCGATTAACATCAAGCCCCCCCATGATGTTAATCGGGTCTTGATTCGCTTGACGCTGCTG	3.88 z-score
CCGATTAACATCAAATTTCCAGGTGATGTTAATCGGGTCTTGATTCGCTTGACGCTGCTG	1.2 z-score
CCGATTAACATCACTCTTTCCCCTGATGTTAATCGGGTCTTGATTCGCTTGACGCTGCTG	4.08 z-score
CCGATTAACATCAATAAATTCCCTGATGTTAATCGGGTCTTGATTCGCTTGACGCTGCTG	5.11 z-score
CCGATTAACATCAGGACAATCCCTGATGTTAATCGGGTCTTGATTCGCTTGACGCTGCTG	1.84 z-score
CCGATTAACATCACAATTTTCCCTGATGTTAATCGGGTCTTGATTCGCTTGACGCTGCTG	4.58 z-score
CCGATTAACATCACCATTTTCCCTGATGTTAATCGGGTCTTGATTCGCTTGACGCTGCTG	3.64 z-score
CCGATTAACATCACCCCATCTCGTGATGTTAATCGGGTCTTGATTCGCTTGACGCTGCTG	1.44 z-score

Sequence	binding signal
CCGATTAACATCACATTTCCCCATGATGTTAATCGGGTCTTGATTCGCTTGACGCTGCTG	5.25 z-score
CCGATTAACATCACGTTTTTCCCTGATGTTAATCGGGTCTTGATTCGCTTGACGCTGCTG	3.49 z-score
CCGATTAACATCATGAAGACCCCTGATGTTAATCGGGTCTTGATTCGCTTGACGCTGCTG	1.77 z-score
CCGATTAACATCAGGGGAACTAATGATGTTAATCGGGTCTTGATTCGCTTGACGCTGCTG	4.28 z-score
CCGATTAACATCATTAGGGAAAATGATGTTAATCGGGTCTTGATTCGCTTGACGCTGCTG	4.64 z-score
CCGATTAACATCACCGTTCCGATTGATGTTAATCGGGTCTTGATTCGCTTGACGCTGCTG	1.04 z-score
CCGATTAACATCACGGCAATCCCTGATGTTAATCGGGTCTTGATTCGCTTGACGCTGCTG	1.12 z-score
CCGATTAACATCACATACCCCCCTGATGTTAATCGGGTCTTGATTCGCTTGACGCTGCTG	3.68 z-score
CCGATTAACATCACAATAACGGGTGATGTTAATCGGGTCTTGATTCGCTTGACGCTGCTG	1.74 z-score
CCGATTAACATCAGGGGAATGGATGATGTTAATCGGGTCTTGATTCGCTTGACGCTGCTG	4.59 z-score
CCGATTAACATCAGGAAAAGTCCTGATGTTAATCGGGTCTTGATTCGCTTGACGCTGCTG	1.57 z-score
CCGATTAACATCAAAAAATTACCTGATGTTAATCGGGTCTTGATTCGCTTGACGCTGCTG	4.27 z-score
CCGATTAACATCAGGGGAAGAAATGATGTTAATCGGGTCTTGATTCGCTTGACGCTGCTG	5.16 z-score
CCGATTAACATCAGGGAAACTACTGATGTTAATCGGGTCTTGATTCGCTTGACGCTGCTG	3.85 z-score
CCGATTAACATCACCGTTTTCCCTGATGTTAATCGGGTCTTGATTCGCTTGACGCTGCTG	3.18 z-score
CCGATTAACATCAGGAAAAAACCTGATGTTAATCGGGTCTTGATTCGCTTGACGCTGCTG	2.63 z-score
CCGATTAACATCAGGGATTCCACTGATGTTAATCGGGTCTTGATTCGCTTGACGCTGCTG	1.75 z-score
CCGATTAACATCAAATTCTCCCCTGATGTTAATCGGGTCTTGATTCGCTTGACGCTGCTG	5.07 z-score
CCGATTAACATCAGGGCATTACCTGATGTTAATCGGGTCTTGATTCGCTTGACGCTGCTG	1.4 z-score
